Measured values as given in PubChem BioAssay AID1159580 (chemical genetic matrix, 2015).
“And” between values parts separate entries of the source, which are not always exact repeats. Equal values may be shown once. The campaign covered roughly 5,500 compounds. About 2,000 (36%) were called active. Inconclusive results (about 18%) are left out. Cut-off read from the data, not from the text of the source: active = normalized growth mostly below about 0.91 (no sharp cut-off); inconclusive = no clear call, values can overlap the other calls; inactive = mostly above about 0.92. This is one part of the list.

Test: chemical genetic growth profiling, strain panel (AID 1159580);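 note: tested at 20 µM; growth read once vehicle control cultures reached saturation at 30 °C; 1 = growth at the plate median or of vehicle wells; lower values mean less growth of the strain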
Settings: S. cerevisiae deletion strains, growth OD

Measured: normalized growth

CC1(C)C2CC[C@]3(C)C(C(=O)C=C4[C@@H]5C[C@@](C)(C(=O)O)CC[C@]5(C)CC[C@]43C)[C@@]2(C)CC[C@@H]1OC(=O)CCC(=O)O (stereo partly drawn)
inactive: locus YAL021C, strain ccr4, stronger effect = lower value 0.968 | locus YAL026C, strain drs2, stronger effect = lower value 0.981 | locus YAL030W, strain snc1, stronger effect = lower value 1 | locus YBL061C, strain skt5, stronger effect = lower value 0.99 | locus YBR009C, strain hhf1, stronger effect = lower value 1 | locus YBR021W, strain FUR4, stronger effect = lower value 0.981 | locus YBR023C, strain chs3, stronger effect = lower value 0.983 | locus YBR171W, strain sec66, stronger effect = lower value 0.975 | locus YBR229C, strain ROT2, stronger effect = lower value 1 | locus YBR231C, strain swc5, stronger effect = lower value 0.996 | locus YBR279W, strain paf1, stronger effect = lower value 0.976 | locus YCL011C, strain gbp2, stronger effect = lower value 0.963 | locus YCL016C, strain dcc1, stronger effect = lower value 0.979 | locus YCL029C, strain bik1, stronger effect = lower value 0.973 | locus YCL069W, strain vba3, stronger effect = lower value 1.02 | locus YCR088W, strain abp1, stronger effect = lower value 0.985 | locus YDL005C, strain med2, stronger effect = lower value 0.994 | locus YDL035C, strain GPR1, stronger effect = lower value 0.968 | locus YDL040C, strain nat1, stronger effect = lower value 0.988 | locus YDL074C, strain BRE1, stronger effect = lower value 1.02 | locus YDL101C, strain DUN1, stronger effect = lower value 1 | locus YDL134C, strain PPH21, stronger effect = lower value 0.966 | locus YDL185W, strain tfp1, stronger effect = lower value 0.958 | locus YDL192W, strain arf1, stronger effect = lower value 0.989 | locus YDR001C, strain nth1, stronger effect = lower value 0.983 | locus YDR069C, strain doa4, stronger effect = lower value 0.938 | locus YDR101C, strain arx1, stronger effect = lower value 0.994 | locus YDR137W, strain rgp1, stronger effect = lower value 0.911 | locus YDR159W, strain sac3, stronger effect = lower value 0.909 | locus YDR162C, strain NBP2, stronger effect = lower value 0.954 | locus YDR195W, strain ref2 1 | locus YDR297W, strain sur2, stronger effect = lower value 0.995 | locus YDR318W, strain mcm21, stronger effect = lower value 0.972 | locus YDR334W, strain swr1, stronger effect = lower value 0.991 | locus YDR335W, strain msn5, stronger effect = lower value 0.979 | locus YDR388W, stronger effect = lower value 1 | locus YDR392W, strain spt3, stronger effect = lower value 0.873 | locus YDR502C, strain sam2, stronger effect = lower value 0.99 | locus YEL003W, strain gim4, stronger effect = lower value 0.992 | locus YEL037C, strain rad23, stronger effect = lower value 0.986 | locus YEL061C, strain CIN8 (second series), stronger effect = lower value 0.988 | locus YEL061C, strain CIN8, stronger effect = lower value 0.999 | locus YER015W, strain faa2, stronger effect = lower value 0.989 | locus YER016W, strain bim1, stronger effect = lower value 0.975 | locus YER110C, stronger effect = lower value 0.982 | locus YER111C, strain swi4, stronger effect = lower value 0.968 | locus YER155C, strain BEM2 (second series), stronger effect = lower value 1.02 | locus YER155C, strain BEM2, stronger effect = lower value 1 | locus YER167W, strain BCK2, stronger effect = lower value 0.99 | locus YFR010W, strain ubp6, stronger effect = lower value 1.01 | locus YGL078C, strain dbp3, stronger effect = lower value 0.98 | locus YGL086W, strain mad1, stronger effect = lower value 0.999 | locus YGL167C, strain pmr1, stronger effect = lower value 0.987 | locus YGL173C, strain kem1, stronger effect = lower value 0.999 | locus YGL227W, strain vid30, stronger effect = lower value 0.982 | locus YGL240W, strain doc1, stronger effect = lower value 0.992 | locus YGL248W, strain PDE1, stronger effect = lower value 1.02 | locus YGL253W, strain hxk2, stronger effect = lower value 0.963 | locus YGR078C, strain PAC10, stronger effect = lower value 1.03 | locus YGR135W, strain pre9, stronger effect = lower value 0.96 | locus YGR229C, strain SMI1, stronger effect = lower value 0.999 | locus YGR252W, strain gcn5, stronger effect = lower value 1.04 | locus YHR013C, strain ard1, stronger effect = lower value 0.995 | locus YHR027C, strain rpn1, stronger effect = lower value 1 | locus YHR030C, strain SLT2, stronger effect = lower value 0.984 and 1.06 | locus YHR079C, strain IRE1 (second series), stronger effect = lower value 0.979 | locus YHR079C, strain IRE1, stronger effect = lower value 1.08 | locus YHR094C, strain hxt1, stronger effect = lower value 0.987 | locus YHR129C, strain ARP1, stronger effect = lower value 0.991 | locus YHR142W, strain chs7, stronger effect = lower value 0.955 | locus YHR200W, strain rpn10, stronger effect = lower value 0.958 | locus YIL066C, strain RNR3, stronger effect = lower value 0.983 | locus YIL073C, strain SPO22, stronger effect = lower value 0.91 | locus YIL125W, strain kgd1, stronger effect = lower value 1 | locus YIR030C, strain dcg1, stronger effect = lower value 0.98 | locus YJL092W, strain hpr5, stronger effect = lower value 1 | locus YJL095W, strain BCK1 (second series), stronger effect = lower value 1 | locus YJL095W, strain BCK1, stronger effect = lower value 1.03 | locus YJL115W, strain asf1, stronger effect = lower value 0.983 | locus YJL129C, strain trk1, stronger effect = lower value 0.936 | locus YJL134W, strain LCB3, stronger effect = lower value 0.99 | locus YJL154C, strain vps35, stronger effect = lower value 0.987 | locus YJL164C, strain tpk1, stronger effect = lower value 0.982 | locus YJL166W, strain qcr8, stronger effect = lower value 0.999 | locus YJL168C, strain set2, stronger effect = lower value 0.997 | locus YJL187C, strain SWE1 (second series), stronger effect = lower value 1.02 | locus YJR043C, strain POL32, stronger effect = lower value 1.01 | locus YJR066W, strain TOR1, stronger effect = lower value 1.01
